# Experimental data reported in PubChem BioAssay AID2685 (National Center for Advancing Translational Sciences (NCATS), 2010).
# The campaign covered roughly 320,000 compounds. About 2,100 (0.66%) were called active. About 53% were inconclusive and are not listed. Calls follow the shape of the dose curve; as a rule, active = well fitted inhibition curve with a large enough effect in the signal ratio, with a control signal flat (not every such curve was filed as active); inconclusive = small, poorly fitted or top-dose-only effect, or effect the other way, or a change in a side signal; inactive = flat fitted curve, though single readings scatter; the % refers to the signal ratio. The sample as a whole holds a higher share of actives than the screen did.
# Experiment: qHTS Assay for Lipid Storage Modulators in Drosophila S3 Cells;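 as to cell number change: cells counted by Cell Tracker Red CMTPX staining in the red channel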; as to lipid storage change, negative = inhibition: % is scaled to controls: 0 for no effect and ±100 for the full control effect
# Settings: BODIPY lipid droplet fluorescence, 18-24 h, cells fed with added oleic acid; cell number change: measured here: cell count max response; series mostly up to 46.1 µM
# Method in brief: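 Drosophila S3 cells loaded with oleic acid (400 uM, as added) and compounds at several concentrations; lipid droplets imaged by 488-nm laser-scanning cytometry, 500–530 nm intensity and object ratio to cell channel. Percent activity normalized to 20 uM Triacsin C.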
# Potency is read from the fitted curve at half-maximal effect.
SMILES,Potency,cell number change,"lipid storage change, negative = inhibition"
COC(=O)Cn1c(C(F)(F)F)nc2ccccc21,inactive,-24.1%,–
CS(=O)(=O)N(CC(=O)N1CCc2ccccc2C1)Cc1ccc(F)cc1,0.13 µM (active),-12.3%,–
CCCNc1c(NS(=O)(=O)c2ccc(NC(=O)CC)cc2)c(=O)oc2ccccc12,inactive,-23.3%,–
CCN(CC)S(=O)(=O)c1c(OC)cc(C)c(Cl)c1C,inactive,8.74%,–
CCc1ccc(-c2cc(C)no2)cc1S(=O)(=O)N1CCOc2ccccc21,16.4 µM (active),-0.472%,–
CC1=C(C(=O)OC(C)(C)C)C(c2cccs2)NC(=O)N1 (stereo not given),inactive,16.7%,–
COc1ccc(/C=N\Nc2ccccc2[N+](=O)[O-])c(C(=O)O)c1OC,inactive,2.19%,–
COc1ccc2c(c1)cc(C(=O)N[C@@H](Cc1ccccc1)C(=O)O)n2C,inactive,–,–
O=C(COc1ccccc1[N+](=O)[O-])Nc1cc(C(=O)O)cc(C(=O)O)c1,inactive,-6.55%,–
Cc1c(N=Cc2cccnc2)c(=O)n(-c2ccccc2)n1C,inactive,7.08%,–
COc1ccccc1NC(=O)c1c([N+](=O)[O-])c(C(C)(C)C)nn1C,inactive,11.1%,–
N/C(=N\OC(=O)c1ccc([N+](=O)[O-])cc1)c1ccc(Br)cc1,inactive,19%,–
COC(=O)CN1C(=S)N(C)C(=O)/C1=C/c1cccs1,inactive,–,–
CCc1cccc(CC)c1NC(=O)COC(=O)CC1c2ccccc2CCN1S(=O)(=O)c1ccccc1 (stereo not given),inactive,0.0752%,–
Cc1ccccc1NC(=O)COC(=O)c1ccc(S(C)(=O)=O)c([N+](=O)[O-])c1,25.9 µM (active),-15.7%,–
COc1ccc(C(=O)Nc2nc(-c3ccccc3)c(C(C)=O)s2)c(OC)c1,inactive,-8.6%,–
Nc1nonc1-n1nnc(C(=O)N/N=C/c2ccccc2Br)c1CN1CCCC1,inactive,-1.9%,–
CC(NS(=O)(=O)c1ccc(OCC(=O)NCc2ccncc2)cc1)c1ccccc1 (stereo not given),inactive,0.901%,–
CN(C)C(=O)c1cc(C(=O)c2ccccc2Br)c[nH]1,inactive,10.8%,–
COC(=O)C(C)n1nc(C)n(-c2ccc(C)cc2)c1=O (stereo not given),inactive,-11.2%,–
COc1cc(/C=C2\SC(=S)N(CCC(=O)Nc3ccccc3)C2=O)cc(OC)c1OC,–,15%,-5.12% [at 9.22 µM] (inactive)
Cc1ccc(S(=O)(=O)CC(=O)Nc2nc(C(C)(C)C)cs2)cc1,inactive,18.4%,–
O=C(Nc1cccc(Br)c1)c1ccc(CSc2ccccc2)cc1,inactive,-13.3%,–
Cc1nc(SCC(=O)NC(=O)NC2CCCCC2)nc(C)c1C,inactive,-13.4%,–
COc1cccc(NC(=O)C(C)Sc2nnc(C3CC3)n2C2CC2)c1 (stereo not given),inactive,-1.32%,–
Cc1c(C(=O)NCCCN2CCCC2=O)oc2ccc(S(=O)(=O)N3CCOCC3)cc12,inactive,-0.135%,–
CCn1c(=O)c(=O)[nH]c2c(=O)oc3ccc(S(=O)(=O)Nc4ccccc4)cc3c21,13 µM (active),-26.4%,–

SMILES,Potency,cell number change,"lipid storage change, negative = inhibition"
CSc1nc(-c2ccc(Cl)cc2Cl)[nH]c(=O)c1C#N,32.6 µM (active),-67%,–
Clc1ccc(OCCCc2nc(-c3cccnc3)no2)c(Cl)c1,14.6 µM (active),-29.5%,–
Cc1cc(=O)[nH]c(SCC(=O)N2CCCCC2)n1,inactive,4.95%,–
O=C(c1nc2ccc(Cl)cn2c1CN1CCCC(CO)C1)N1CCc2ccccc2C1 (stereo not given),inactive,10.9%,–
COc1ccc(OC)c(NC(=O)COC(=O)CN(C)S(=O)(=O)c2ccc(C)cc2)c1,inactive,1.08%,–
COc1cccc(C(=O)Nc2cccc(NC(C)=O)c2)c1,inactive,-21%,–
CCc1ccc(NC(=O)c2sc3nc4n(c(=O)c3c2C)CCC4)cc1,2.31 µM (active),-24%,–
COc1ccc(/C=C2/SC(=O)N(CCNC(=O)C3COc4ccccc4O3)C2=O)cc1 (stereo not given),inactive,-11.7%,–
CC(C)c1nnc(NC(=O)C2CCN(C(=O)Nc3ccc(Cl)cc3)CC2)s1,inactive,5.41%,–
COc1ccc(Cl)cc1S(=O)(=O)N(C)CC(=O)NCc1ccc2c(c1)OCO2,inactive,13.5%,–
COc1ccc(C(=O)NC2CCCCCC2)cc1S(=O)(=O)Nc1ccc(Br)cc1,inactive,-11.3%,–
CCOC(=O)c1sc(NC(=O)CCc2ccccc2)nc1C,inactive,3.17%,–
COc1ccc(N2CCN(C(=O)CSc3nnc4c5cc(C)ccc5n(C)c4n3)CC2)cc1,inactive,15.5%,–
C=Cc1ccc(C(=O)N2CCCC(CCC(=O)N3CCN(c4ccccn4)CC3)C2)cc1 (stereo not given),inactive,-2.91%,–
Cc1ccc2ncnc(Nc3cccc([N+](=O)[O-])c3)c2c1,8.2 µM (active),12.6%,–
Cc1[nH]c(=S)c(C#N)c(-c2ccccc2)c1C(=O)Nc1ccccc1,7.31 µM (active),-24.7%,–
CCCCN1C(=O)C(=O)N(CC(=O)Nc2cc(OCC)c(N3CCOCC3)cc2OCC)C1=O,inactive,-17.5%,–
Cc1ccc(OCCC(=O)OCC(=O)Nc2ccc(Cl)cn2)cc1,inactive,-15.3%,–
NC(=O)C1CCCN(Cc2ccc3ccccc3c2)C1 (stereo not given),inactive,10.8%,–
COc1ccc(NC(=O)c2cc(S(=O)(=O)N3CCOCC3)cn2C)cc1Cl,inactive,-8.07%,–
Cc1ccc(C)c(NC(=O)COc2coc(CN3CCc4ccccc4C3)cc2=O)c1,6.51 µM (active),-25.7%,–
COc1cc(NC(=O)CNc2ccc(Cl)c(S(=O)(=O)N3CCOCC3)c2)cc(OC)c1,inactive,-14.4%,–
COC(=O)C1=C(NC(=O)C2CCCCC2)CCS1,inactive,-10%,–
CC(=O)c1ccc(NC(=O)CCNC(=O)c2ccccc2Cl)cc1,inactive,–,–
COc1cc(NC(=O)C2CC(c3c(F)cccc3Cl)=NO2)c(OC)cc1Cl (stereo not given),inactive,-7.33%,–
O=C(Nc1ccc(S(=O)(=O)N2CCOCC2)cc1)c1cccc(Br)c1,inactive,-4.91%,–
COc1cccc(-c2cc(C(=O)N3CCN(Cc4ccc5c(c4)OCO5)CC3)on2)c1,inactive,17%,–
